LMNA splice mod: modulators of lamin A splicing. HeLa LMNA splicing GFP/RFP minigene ratio, 48 h. Potency, µM (highest dose often 46.1 µM), inactives show at the highest dose ratio change, negative = inhibition, hits mostly inhibitors. 200,000 compounds, 0.01% hits. AID 1487; active = well fitted inhibition curve with a large enough effect in the signal ratio, with a control signal flat, not every such curve was filed as active; inconclusive = small, poorly fitted or top-dose-only effect, or effect the other way, or a change in a side signal; the % refers to the signal ratio
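S3 HeLa cells stably expressing lamin A-EGFP splicing minigene plus DsRed2, 600 cells/well, 48 h compound exposure at 37C. Laser-scanning cytometry; analysed as GFP (500-530 nm)/RFP (575-640 nm) total intensity ratio; 0.5% DMSO vehicle.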
GAA glycogen mod: inhibitors or activators of human alpha-glucosidase glycogen cleavage | P10253 | recombinant GAA, glycogen substrate, Amplex Red glucose oxidase fluorescence | 300,000 compounds, 0.38% hits | Potency, µM (top dose mostly 76.4 µM), for the others: at the highest dose activity change, negative = inhibition, hits mostly inhibitors;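 also: 0% = full enzyme reaction and -100% = no-enzyme basal signal; the screen sought inhibitors and activators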
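Recombinant human enzyme (4 nM); glycogen substrate; 37 C, 40 min, pH 5.0. Readout: coupled glucose oxidase/Amplex Red fluorescence.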
N370S GC mod: inhibits or activates N370S mutant glucocerebrosidase. 330,000 compounds, 0.092% hits. P04062. Potency, µM (series often up to 59.4 µM), without a hit: at the highest dose activity change, negative = inhibition, hits mostly inhibitors. AID 2101. N370S GC spleen homogenate, 4MU-glucoside fluorescence;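 also: 0% = full enzyme activity and -100% = no enzyme basal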
aGlu spleen mod: lysosomal alpha-glucosidase (human) modulation; human spleen homogenate, 4-MU-alpha-glucoside fluorescence; 240,000 compounds, 0.006% hits; AID 2112; Potency, µM (series often up to 79.9 µM), for the others: at the highest dose activity change, negative = inhibition, usual class: inhibitors; P10253;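 also: 0% = enzyme with vehicle and -100% = no enzyme basal signal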
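Human spleen homogenate (1 ug) incubated with compounds and 1 mM 4-methylumbelliferyl-alpha-D-glucopyranoside in pH 5.0 citrate/phosphate buffer, 37 C, 40 min. Stopped at pH 10; 4-MU fluorescence (Ex 365/Em 440 nm); AC50 by Hill fit.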
GAA inh: alpha-glucosidase (human) inhibition. Potency, µM (titrated, usually from 76.9 µM), for the others: at the highest dose activity change, negative = inhibition, most hits filed as inhibitors. P10253. 200,000 compounds, 0.005% hits. purified human GAA, 4-MU-alpha-glucoside fluorescence;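 also: plate controls were uninhibited enzyme wells for no effect and no-enzyme background for full effect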
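Human alpha-glucosidase, 4 nM, pre-mixed with test compounds before 400 uM 4-methylumbelliferyl substrate; 20 min room temperature at pH 5.0. Fluorescence read after pH 10 stop; AC50 values from Hill-equation fits.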
* marks the source's active call; other numbers are inactive results; ? = inconclusive; . = not tested or not shown; [ ] = remark or other dose. This is a sample that favours compounds with a hit; in the whole collection about 0.41% have one here. Unless noted, calls follow the shape of the dose curve; as a rule, active = well fitted curve in the direction sought with a large enough effect; inconclusive = small, poorly fitted or top-dose-only effect, or another doubt; inactive = no such curve, though single readings can be large; an effect the other way counts as inactive or inconclusive. Unless noted, % is scaled to controls: 0 for no effect and ±100 for the full control effect; potency is read from the fitted curve at half-maximal effect.

SMILES | LMNA splice mod | GAA glycogen mod | N370S GC mod | aGlu spleen mod | GAA inh
CCOc1cc(CNc2ccc3c(c2)CCC3)ccc1O | 3% | -21% | ? | -2% | -6%
c1cncc(CNc2ccc3c(c2)OCO3)c1 | 2% | 18µM* | . | -2% | -4%
C=CC[n+]1c(-c2ccc(OC)cc2)csc1NNC(=O)Nc1ccccc1 | ? | 20µM* | -16% | 2% | -10%
Cc1cccc(CNc2ccnc(-c3ccoc3)n2)c1 | -16% | . | 5% | 8% | .
CN1CCN(C2Cc3ccccc3Sc3ccc(S)cc32)CC1 (centres undefined) | . | . | 13µM* | -6% | .
O=C(NNc1nc2c(F)cc(F)cc2s1)C1=COCCO1 | . | 4.4µM* | -2% | 13% | 1%
COc1ccc(S(=O)(=O)Nc2cc(C(C)C)c(O)cc2C)cc1 | 6% | 20µM* | 0% | -2% | -9%
Cc1cc(NS(=O)(=O)c2ccccc2)c(C)c(Cl)c1O | ? | 45µM* | 3% | 8% | -1%
Cn1nc(-c2ccccc2F)c2cc(C(=O)N3CCN(c4ccccc4F)CC3)sc21 | . | 6%[76.3 µM] | . | . | .
COCCCNc1nc2c([nH]1)c(=O)[nH]c(=O)n2C | 0% | ? | 12% | -3% | -4%
Nc1ccccc1Nc1cc(-c2ccccc2)[nH]n1 | ? | 7.9µM* | -1% | 9% | 1%
Cc1ccc(CNc2ccc(N3CCOCC3)cc2)s1 | -4% | 28µM* | -6% | -3% | -3%
C/C(=N\Nc1nc2ccccc2[nH]1)c1ccc2c(c1)OCCO2 | . | 50µM* | -1% | 1% | -7%
Cc1nn2c(C)c(C(=O)NCC(C)c3ccccc3)cnc2c1-c1ccccc1 (centres undefined) | -6%[46 µM] | . | . | . | .
COc1cc([N+](=O)[O-])ccc1NC(=O)N1CCC2(CC1)Nc1ccccc1-n1cccc12 | -4%[46 µM] | . | . | . | .
O=C(c1ccc2ncsc2c1)N1CCN(c2ccc(O)cc2)CC1 | ? | 9.9µM* | -2% | 1% | -3%
COc1cc(C2C3=C(CCCC3=O)Nc3[nH]n(-c4ccccc4)c(=O)c32)ccc1O (centres undefined) | 3% | 28µM* | -11% | -12% | 3%
CC(=O)N1CCN(c2ccc(NCc3cccs3)cc2)CC1 | -13% | 40µM* | ? | 0% | -9%
CC1(C)OC(=O)C(=NNc2ccccc2)C(=O)O1 | 12% | 0% | -7% | -18% | -7%
CC[C@H](C)[C@H](NC(=O)[C@H](C)NC(=O)[C@H](Cc1cnc[nH]1)NC(=O)[C@@H]1CCCN1C(=O)CNC(=O)[C@H](CC(C)C)NC(=O)[C@H](CC(C)C)NC(=O)[C@H](Cc1ccc(O)cc1)NC(=O)CNC(=O)[C@H](C)NC(=O)[C@H](CO)NC(=O)[C@H](CC(N)=O)NC(=O)[C@H](CC(C)C)NC(=O)[C@@H](NC(=O)[C@H](Cc1c[nH]c2ccccc12)NC(=O)CN)[C@@H](C)O)C(=O)O | . | . | 12% | -12% | .
COc1ccc(-c2cc(C(F)(F)F)nc(S(=O)(=O)CCCC(=O)Nc3cc(C)on3)n2)cc1OC | 4µM* | -11% | 0% | 2% | -1%
CCOC(=O)NC1(NC2CCCCC2)Oc2ccccc2O1 | -1% | 8.9µM* | 5% | 3% | 3%
Cc1ccc(Nc2c(-c3ccc(N(C)C)cc3)nc3ncccn23)cc1 | . | -23% | -1% | 8% | -4%[15.4 µM]
CCn1ccnc1CN(C)Cc1cn(-c2ccc(C)cc2)nc1-c1ccc(F)cc1 | ? | -12% | 6.3µM* | 4% | -1%
NCCCC[C@H](NC(=O)[C@@H]1CCCN1C(=O)[C@H](CO)NC(=O)[C@H](CC(=O)O)NC(=O)CNC(=O)[C@H](CCCN=C(N)N)NC(=O)CN)C(=O)O | . | . | -7% | -14% | .

Bioassay records: PubChem BioAssay, National Center for Advancing Translational Sciences (NCATS)
